# Test results as given in PubChem BioAssay (EPA / NIEHS).
# The source holds several records for some structures; these can differ, active in one and inactive in another. Activity calls are given as the source filed them. Rule for the calls: active = hit-call score of the fitted dose curve at least 0.9, where 1 is the maximum; inactive = score below 0.9.
# Experiments:
# [1] = read-out: TIMP metallopeptidase inhibitor 1 (TIMP1), TIMP1 (gene 7076); assay: BSK_MyoF_TIMP1: BioMAP Diversity Plus: MyoF Assay for TIMP metallopeptidase inhibitor 1 (TIMP1) Biomarker Activity (AID 2284269); conditions: primary human lung fibroblasts
# Procedure, shortened: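 Fibroblasts from human lung are dosed with chemical, cultured 24 h, and assayed for TIMP-1 by ELISA. Increases over the DMSO baseline are scored, with SRB total-protein staining run in parallel for cytotoxicity.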
# [2] = read-out: Matrix Metallopeptidase 1 (MMP1), MMP1 (gene 4312); assay: BSK_BF4T_MMP1: BioMAP Diversity Plus: BF4T Assay for Matrix Metallopeptidase 1 (MMP1) Biomarker Activity (AID 2284270); conditions: primary human bronchial epithelial cells with fibroblasts
# Procedure, shortened: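 MMP-1 quantified by ELISA in primary human bronchial epithelial/dermal fibroblast co-cultures, 24 hours post-dosing, with DMSO as baseline; parallel sulforhodamine B staining (560 nm) tracks overt cytotoxicity.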
# [3] = read-out: Matrix Metallopeptidase 3 (MMP3), MMP3 (gene 4314); assay: BSK_BF4T_MMP3: BioMAP Diversity Plus: BF4T Assay for Matrix Metallopeptidase 3 (MMP3) Biomarker Activity (AID 2284271); conditions: primary human bronchial epithelial cells with fibroblasts
# Procedure, shortened: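 MMP-3 level read by ELISA after 24 h chemical exposure of bronchial epithelial cell/dermal fibroblast co-cultures, fitted upward relative to DMSO. Parallel cultures stained with 0.1% SRB after TCA fixation gauge overt cytotoxicity.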
# [4] = read-out: Tissue plasminogen activator (tPA), PLAT (gene 5327); assay: BSK_BF4T_tPA: BioMAP Diversity Plus: BF4T Assay for Tissue plasminogen activator (tPA) Biomarker Activity (AID 2284272); conditions: primary human bronchial epithelial cells with fibroblasts
# Procedure, shortened: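 tPA level quantified by ELISA at 24 h post-treatment in bronchial epithelial/dermal fibroblast co-cultures, gain of signal scored against DMSO baseline. Parallel cultures stained with 0.1% SRB (560 nm) to flag overt cytotoxicity.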
# [5] = read-out: Plasminogen Activator Inhibitor-1 (PAI1), SERPINE1 (gene 5054); assay: BSK_BF4T_PAI1: BioMAP Diversity Plus: BF4T Assay for Plasminogen Activator Inhibitor-1 (PAI1) Biomarker Activity (AID 2284273); conditions: primary human bronchial epithelial cells with fibroblasts
# Procedure, shortened: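 PAI-1 levels quantified by ELISA 24 h post-dosing in bronchial epithelial cell plus dermal fibroblast cultures. Signal gain referenced to DMSO baseline. Sulforhodamine B total-protein staining of parallel wells checked cytotoxicity.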
# [6] = BSK_BF4T_SRB: Viability Assessment in the BioMAP Diversity Plus: BF4T Assay (AID 2284274); conditions: primary human bronchial epithelial cells with fibroblasts
# Procedure, shortened: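 Cytotoxicity measured as total protein: cells fixed with 10% TCA, stained with 0.1% SRB, read at 560 nm. Bronchial epithelial/dermal fibroblast co-culture, 24 h after dosing, with positive-direction fitting relative to DMSO.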
# [7] = read-out: urokinase Plasminogen Activator (uPA), PLAU (gene 5328); assay: BSK_BF4T_uPA: BioMAP Diversity Plus: BF4T Assay for urokinase Plasminogen Activator (uPA) Biomarker Activity (AID 2284275); conditions: primary human bronchial epithelial cells with fibroblasts
# Procedure, shortened: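 uPA levels measured by ELISA at 24 hours in BF4T cultures (bronchial epithelial cells plus dermal fibroblasts) and compared with DMSO; cytotoxicity tracked in parallel cultures by sulforhodamine B staining.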
# [8] = read-out: Matrix Metallopeptidase 9 (MMP9), MMP9 (gene 4318); assay: BSK_BF4T_MMP9: BioMAP Diversity Plus: BF4T Assay for Matrix Metallopeptidase 9 (MMP9) Biomarker Activity (AID 2284276); conditions: primary human bronchial epithelial cells with fibroblasts
# Procedure, shortened: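 MMP-9 levels were measured by ELISA after 24 h exposure of bronchial epithelial cell/dermal fibroblast co-cultures, with DMSO as baseline. Parallel cultures were stained with 0.1% SRB after TCA fixation, read at 560 nm, to flag overt cytotoxicity.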
# [9] = read-out: Interleukin-8 (IL8), CXCL8 (gene 3576); assay: BSK_IMphg_IL8: BioMAP Diversity Plus: IMphg Assay for Interleukin-8 (IL8) Biomarker Activity (AID 2284277); conditions: primary human endothelial cells with macrophages
# Procedure, shortened: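 IL-8 levels were measured by ELISA 24 h after dosing in primary human venular endothelial cell–macrophage cultures, referenced to DMSO; parallel SRB staining monitored overt cytotoxicity.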
# [10] = read-out: Intercellular Adhesion Molecule 1 (ICAM1), ICAM1 (gene 3383); assay: BSK_BE3C_ICAM1: BioMAP Diversity Plus: BE3C Assay for Intercellular Adhesion Molecule 1 (ICAM1) Biomarker Activity (AID 2284278); conditions: primary human bronchial epithelial cells;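 note: cell-surface ICAM-1 protein level quantified by ELISA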
# Procedure, shortened: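 hu bronchial epithelial primary cells, 24 h cpd exposure, ICAM-1 ELISA; gain-of-signal fit vs DMSO baseline.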
# [11] = read-out: Interleukin-8 (IL8), CXCL8 (gene 3576); assay: BSK_BE3C_IL8: BioMAP Diversity Plus: BE3C Assay for Interleukin-8 (IL8) Biomarker Activity (AID 2284280); conditions: primary human bronchial epithelial cells
# Procedure, shortened: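 Dose human bronchial epithelial cells with chemical; incubate 24 h; quantify IL-8 by ELISA; fit response upward versus DMSO controls.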
# [12] = read-out: Epidermal growth factor receptor (EGFR), EGFR (gene 1956); assay: BSK_BE3C_EGFR: BioMAP Diversity Plus: BE3C Assay for Epidermal growth factor receptor (EGFR) Biomarker Activity (AID 2284281); conditions: primary human bronchial epithelial cells
# Procedure, shortened: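 ELISA read-out of EGFR levels on human bronchial epithelial primary cells collected 24 h post-dosing. DMSO served as negative control and baseline for gain-of-signal fitting.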
# [13] = read-out: KRT18 (gene 3875); assay: BSK_BE3C_Keratin818: BioMAP Diversity Plus: BE3C Assay for Keratin 818 Biomarker Activity (AID 2284282); conditions: primary human bronchial epithelial cells
# Procedure, shortened: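 In this multiplexed primary-cell system, bronchial epithelial cells were dosed and harvested at 24 h. Keratin 8/18 was determined by ELISA and analysed for increases over DMSO controls.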
# [14] = read-out: Matrix Metallopeptidase 9 (MMP9), MMP9 (gene 4318); assay: BSK_BE3C_MMP9: BioMAP Diversity Plus: BE3C Assay for Matrix Metallopeptidase 9 (MMP9) Biomarker Activity (AID 2284283); conditions: primary human bronchial epithelial cells
# Procedure, shortened: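 Endpoint is the ELISA MMP-9 signal in human primary bronchial epithelial cultures taken 24 h after chemical dosing. DMSO serves as negative control and baseline, with gain-of-signal fitting.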
# [15] = read-out: Plasminogen activator inhibitor-1 (PAI1), SERPINE1 (gene 5054); assay: BSK_CASM3C_PAI1: BioMAP Diversity Plus: CASM3C Assay for Plasminogen activator inhibitor-1 (PAI1) Biomarker Activity (AID 2284284); conditions: primary human coronary artery smooth muscle cells
# [16] = read-out: Monocyte Chemoattractant Protein-1 (MCP1), CCL2 (gene 6347); assay: BSK_hDFCGF_MCP1: BioMAP Diversity Plus: hDFCGF Assay for Monocyte Chemoattractant Protein-1 (MCP1) Biomarker Activity (AID 2284285); conditions: primary human foreskin fibroblasts
# Procedure, shortened: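 MCP-1 ELISA readout was taken 24 hours after dosing primary human dermal fibroblasts in the hDFCGF system, with DMSO as baseline. Parallel sulforhodamine B staining of total protein tracked overt cytotoxicity.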
# [17] = read-out: Vascular cell adhesion molecule 1 (VCAM1), VCAM1 (gene 7412); assay: BSK_IMphg_VCAM1: BioMAP Diversity Plus: IMphg Assay for Vascular cell adhesion molecule 1 (VCAM1) Biomarker Activity (AID 2284286); conditions: primary human endothelial cells with macrophages
# Procedure, shortened: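 ELISA read-out of VCAM-1 on venular endothelial cell/macrophage co-cultures at 24 h post-treatment, with DMSO as baseline and positive-direction fitting. Parallel sulforhodamine B total-protein staining (560 nm) served as the overt cytotoxicity measure.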
# [18] = read-out: Intercellular Adhesion Molecule 1 (ICAM1), ICAM1 (gene 3383); assay: BSK_hDFCGF_ICAM1: BioMAP Diversity Plus: hDFCGF Assay for Intercellular Adhesion Molecule 1 (ICAM1) Biomarker Activity (AID 2284287); conditions: primary human foreskin fibroblasts
# Procedure, shortened: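 ICAM-1 ELISA readout 24 h after dosing, DMSO as baseline, in human dermal foreskin fibroblast cultures. Cytotoxicity checked in parallel wells by SRB staining (0.1% SRB, 10% TCA fixation, 560 nm).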
# [19] = read-out: CD40, CD40 (gene 958); assay: BSK_IMphg_CD40: BioMAP Diversity Plus: IMphg Assay for CD40 Biomarker Activity (AID 2284288); conditions: primary human endothelial cells with macrophages
# Procedure, shortened: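 ELISA read-out of cell-surface CD40 at 24 h in human venular endothelial cell/macrophage co-cultures. Activity fitted in the positive direction against DMSO; parallel SRB staining (560 nm) gauges overt cytotoxicity.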
# [20] = read-out: Interferon-inducible T-cell alpha chemoattractant (ITAC), CXCL11 (gene 6373); assay: BSK_BE3C_ITAC: BioMAP Diversity Plus: BE3C Assay for Interferon-inducible T-cell alpha chemoattractant (ITAC) Biomarker Activity (AID 2284279); conditions: primary human bronchial epithelial cells
# Procedure, shortened: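 BE3C cells (human primary bronchial epithelium), 24 h compound exposure, I-TAC by ELISA, DMSO = negative control/baseline, positive fitting direction.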
compound,measurement,setting,value
COC(F)(C(F)F)C(F)(F)F (stereo not drawn),outcome,[1],inactive
same,outcome,[2],inactive
same,outcome,[3],inactive
same,outcome,[4],inactive
same,outcome,[5],inactive
same,outcome,[6],inactive
same,outcome,[7],inactive
same,outcome,[8],inactive
same,outcome,[9],inactive
same,outcome,[10],inactive
same,outcome,[11],inactive
same,outcome,[12],inactive
same,outcome,[13],inactive
same,outcome,[14],inactive
same,outcome,[15],inactive
same,outcome,[16],inactive
same,outcome,[17],inactive
same,outcome,[18],inactive
O=C(O)C(F)(F)C(F)(F)C(F)(F)OC(F)(F)F,outcome,[1],inactive
same,outcome,[2],inactive
same,outcome,[3],inactive
same,outcome,[4],inactive
same,outcome,[5],inactive
same,outcome,[6],inactive
same,outcome,[7],inactive
same,outcome,[8],inactive
same,outcome,[9],inactive
same,outcome,[10],inactive
same,outcome,[11],inactive
same,outcome,[12],inactive
same,outcome,[14],inactive
same,outcome,[15],inactive
same,outcome,[16],inactive
same,outcome,[17],inactive
same,outcome,[18],inactive
same,outcome,[19],inactive
CCOC(=O)CC(=O)C(F)(F)C(F)(F)F,outcome,[1],inactive
same,outcome,[2],inactive
same,outcome,[3],inactive
same,outcome,[4],inactive
same,outcome,[5],inactive
same,outcome,[6],inactive
same,outcome,[7],inactive
same,outcome,[8],inactive
same,outcome,[9],inactive
same,outcome,[10],inactive
same,outcome,[11],inactive
same,outcome,[12],inactive
same,outcome,[14],inactive
same,outcome,[15],inactive
same,outcome,[16],inactive
same,outcome,[17],inactive
same,outcome,[18],inactive
C[Si](Cl)(Cl)CCC(F)(F)C(F)(F)C(F)(F)C(F)(F)C(F)(F)C(F)(F)F,outcome,[1],inactive
same,outcome,[2],inactive
same,outcome,[3],inactive
same,outcome,[4],inactive
same,outcome,[5],inactive
same,outcome,[6],inactive
same,outcome,[7],inactive
same,outcome,[8],inactive
same,outcome,[9],inactive
same,outcome,[10],inactive
same,outcome,[20],inactive
same,outcome,[11],inactive
same,outcome,[12],inactive
same,outcome,[14],inactive
same,outcome,[15],inactive
same,AC50,[16],0.441 µM (active)
same,outcome,[16],inactive
same,outcome,[17],inactive
same,AC50,[18],2.46 µM (active)
same,outcome,[18],inactive
